# Test results taken from PubChem BioAssay.
# Values joined by “and” are separate entries in the source; they are usually repeats but may differ in a detail not shown here. Identical values can stand only once. Active and inactive are the calls of the source.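 The calls were made as follows, unless noted: active = compounds whose cell count with miR-34 switched on is under 0.7 times the count with it off; inactive = the rest.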
# How the values were obtained:
# [1] = sensitizers of A549 cells to miR-34 induction, primary screen, imaging, A549 dox-inducible miR-34, nuclei and caspase counts (AID 1347080); details: A549 miR-34 inducible, Hoechst nuclei count, 48 h; also: test concentration not given here
# [2] = survival rescue of mitochondrial mutant cells in low glucose, primary screen, MELAS cybrids, Rieske KO mouse fibroblasts, CellTiter-Glo (AID 1508586;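 active = mean z-score across replicates of 1.96 or higher in either the MELAS or the Rieske mutant cell line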;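 also: test concentration not given here; z relative to plate mean and SD of compound and empty wells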)
# [3] = viability rescue of complex I mutant cybrids, primary screen, cell-based, galactose medium, ATP luminescence (AID 1645843;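 active = z-score of at least 1.8 in each of two replicates, scored against plate mean and spread of sample wells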;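 also: positive z means more ATP and so rescue of galactose-driven cybrid death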); details: complex I mutant cybrid cells, 72 h, stronger effect = higher value
# [4] = stronger effect = lower value, cell number ratio, induced over uninduced
# [5] = measured here: relative caspase fold change +Dox/-Dox
# [6] = measured here: total cells with miR-34 induction, stronger effect = lower value
# [7] = measured here: total cells without miR-34 induction
# [8] = MELAS cybrid survival, CellTiter-Glo 48 h, stronger effect = higher value
# [9] = Rieske KO mouse fibroblast survival, CellTiter-Glo 72 h
SMILES,"fold change [1, 4]","fold change [1, 5]","cell count [1, 6]","cell count [1, 7]","z-score [2, 8]","z-score [2, 9]",z-score [3]
COc1ccc(CCC(=O)O)cc1OC,0.922 (inactive),0.518,8510,9240,-0.767 (inactive),-0.44,-0.02 (inactive)
OB(O)c1cc2ccccc2s1,0.864 (inactive),0.659,7300,8450,-0.459 (inactive),0.539,0.265 (inactive)
Cc1ccc(Sc2cccc3nc(N)nc(N)c23)cc1,1.07 (inactive),0.775,3810,3570,0.0344 (inactive),0.646,-2.52 (inactive)
NS(=O)(=O)c1ccc(C(=O)NCc2ccccc2)cc1,0.871 (inactive),0.5,8310,9540,0.51 (inactive),-0.575,0.795 (inactive)
CC1(C)CC(Nc2nccc(-c3cnn(-c4ccccc4)c3)n2)CC(C)(C)N1,0.881 (inactive),3.09,4870,5530,-0.228 (inactive),0.372,3.44 (active)
OB(O)c1ccccc1,0.876 (inactive),0.386,7850,8950,-0.818 (inactive),0.216,0.615 (inactive)
CN1CCC(CN(C)Cc2ccc(-c3nc(-c4cccnc4)cc(=O)[nH]3)cc2)CC1,0.831 (inactive),1.62,8360,10100,0.139 (inactive),0.0765,-0.51 (inactive)
O=C(O)c1ccc(O)cc1O,0.891 (inactive),0.246,8740,9810,-0.11 (inactive),-0.1,0.565 (inactive)
COc1ccc2c(C(=O)N(C)C3CCN(C)C3)cc(-c3cnn(C)c3)nc2c1 (stereo not drawn),0.88 (inactive),1.02,8530,9700,-0.325 (inactive),-0.194,-0.495 (inactive)
Fc1ccc(CC2CCNCC2)cc1,0.856 (inactive),0.77,8200,9580,-0.906 (inactive),0.0714,0.525 (inactive)
O=C(O)CNC(=O)Cc1c[nH]c2ccccc12,0.855 (inactive),0.234,8420,9850,-0.685 (inactive),-0.0302,-0.545 (inactive)
O=C(OC1Cc2c(O)cc(O)cc2OC1c1cc(O)c(O)c(O)c1)c1cc(O)c(O)c(O)c1 (stereo not drawn),0.855 (inactive) and 0.924 (inactive),1.5 and 0.635,9030 and 8300,10600 and 8990,-0.179 (inactive),-0.151,-1.44 (inactive)
O=C1CCC(CC(=O)N2CCc3[nH]nc(-c4ccc5c(c4)OCO5)c3C2)N1 (stereo not drawn),0.953 (inactive),1.24,9140,9600,-0.575 (inactive),-0.976,-0.52 (inactive)
CC(C)n1ncc(NC(=O)Cn2ccc(-c3ccc(C(F)(F)F)cc3)n2)n1,0.965 (inactive),1.03,5250,5440,1.15 (inactive),-0.0246,0.42 (inactive)
CCNc1ncc(-c2cc(C(=O)N(C)CCN(C)C)c3cc(F)ccc3n2)cn1,0.912 (inactive),2.18,8760,9610,-0.0763 (inactive),-0.44,-0.56 (inactive)
Cc1cc(-c2cnn(C)c2)nc(N)n1,0.853 (inactive),1.79,8800,10300,-0.132 (inactive),-0.642,-0.56 (inactive)
OCCCc1cn(CC2CCN(c3ncnc4nc[nH]c34)CC2)nn1,0.959 (inactive),1.9,8820,9200,0.238 (inactive),-0.383,-0.565 (inactive)
O=C1CN(c2ncnc3sccc23)CCN1Cc1cccc(F)c1,0.826 (inactive),1.63,4730,5730,-0.104 (inactive),0.0557,3.78 (active)
CC(c1cccc(O)c1)N(C)C (stereo not drawn),0.895 (inactive),0.805,8630,9640,-0.0784 (inactive),-0.273,0.205 (inactive)
